Bioassay records from PubChem.
This is one part of a sample in which hits are shown more often than they occur.
ER stress death: ER stress cell death inhibition | CSM14.1 thapsigargin ER stress survival, ATP luminescence | relative survival (cellular ATP), % at 15 µg/mL (by protocol) | 48,000 tested, 0.33% active;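 active = survival measured by cellular ATP above 50% at 15 µg/ml in the first screen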;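 note: cell death triggered by about 15 µM thapsigargin; ATP read 24 h after thapsigargin was added; plate controls were thapsigargin with DMSO for no effect and DMSO without thapsigargin for full effect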
Numbers without * were called inactive.

SMILES	ER stress death
O=C1CC(c2ccccc2)CC2=C1C(c1cccnc1)N(C(=O)c1ccccc1)c1ccccc1N2 (stereo unspecified)	79*
Cc1ccc(-n2nc3cc(C)c(NC(=O)COc4ccccc4C)cc3n2)cc1	1
COC(=O)c1cc(NC(=O)/C=C/c2ccccc2Cl)cc(C(=O)OC)c1	1
CC(C)(C)c1ccccc1OCCCCCCN1CCOCC1	-22
CCOc1ccccc1NC(=O)c1c(NC(=O)c2cccc(F)c2)sc2c1CCCCC2	53*
O=C(N/N=C\c1ccc(Cl)c(Cl)c1)c1cnccn1	9
COc1ccc(C2CC(=O)C3=C(C2)Nc2ccccc2NC3c2ccc(Cl)c(Cl)c2)cc1OC (stereo unspecified)	12
CN(C)c1ccc(/C=C(/c2ccccc2)c2nc3ccccc3[nH]2)cc1	40
CCOc1ccc(S(=O)(=O)N(CC(=O)Nc2ccccc2OCC)c2ccc(C)cc2)cc1	66*
COc1nc(N/N=C\c2ccc3c(c2)OCO3)nc(N2CCOCC2)n1	0
O=C(Nc1cccc(C(=O)Nc2cccc(Cl)c2)c1)c1ccc(F)cc1	15
COc1ccc(/C=C/C(=O)Nc2ccc(C)c(C)c2)cc1	0
COc1ccc(C(C)=O)cc1N1C(=O)C=CC1=O	-7
NC(=O)NC(c1ccccc1)c1ccccc1Cl (stereo unspecified)	6
CC(C)CN1C(=O)/C(=C/c2c(F)cccc2Cl)SC1=S	0
COc1ccc(CCN=CC2=C(O)CC(C)(C)CC2=O)cc1OC	9
CC(C)(C)NC(=O)c1cc(NC(=O)Cc2ccccc2)cc(NC(=O)Cc2ccccc2)c1	73*
CC1=C(C(=O)OCC2CCCO2)C(c2ccc(F)cc2)C2=C(CCCC2=O)N1 (stereo unspecified)	3
COc1cc(/C=C2/SC(=S)N(C)C2=O)ccc1OCCOc1ccc([N+](=O)[O-])cc1	-1
COc1ccc(C2CC(=O)C3=C(C2)Nc2ccccc2NC3c2ccc3ccccc3c2)cc1 (stereo unspecified)	50*
CC(NC(=O)c1ccc(S(=O)(=O)N2CCCCC2)cc1)C12CC3CC(CC(C3)C1)C2 (stereo unspecified)	108*
COc1ccc(CCN2C(=O)CSC2c2ccc([N+](=O)[O-])cc2)cc1OC (stereo unspecified)	1
CC(C)(C)c1ccc(S(=O)(=O)Nc2nc3ccccc3s2)cc1	0
COc1cccc(NC(=O)C(=O)N/N=C/c2ccccc2OC)c1	0
COc1cc(C(=O)N2CCN(Cc3cccc(Oc4ccccc4)c3)CC2)cc(OC)c1OC	45
SMILES	ER stress death
CCc1ccc(C2Nc3ccccc3NC3=C2C(=O)CC(c2ccc(OC)c(OC)c2)C3)cc1 (stereo unspecified)	89*
CCOc1ccc(C(NC(=O)c2ccc(OC)cc2)c2ccc(OC)cc2)cc1 (stereo unspecified)	1
CCC(Oc1ccccc1)C(=O)N1CCN(C(c2ccccc2)c2ccccc2)CC1 (stereo unspecified)	47
CCOc1ccccc1NC(=O)c1c(NC(=O)c2ccc(C)cc2)sc2c1CCCC2	6
O=C(NCC1(c2ccccc2)CCCC1)C(c1ccccc1)c1ccccc1	4
Oc1oc(-c2ccccc2)nc1C=Nc1ccc(I)cc1	6
COc1cccc(-n2c(/C=C/c3cn(C)c4ccccc34)nc3ccccc3c2=O)c1	76*
O=C1CC(c2ccc(Cl)cc2)CC2=C1C(c1cccs1)Nc1ccccc1N2 (stereo unspecified)	68*
N=Cc1c(O)n(-c2c(Cl)cccc2Cl)c2ccc([N+](=O)[O-])cc12	-6
COc1ccc(/C=C2/SC(=S)N(C(C)c3ccccc3)C2=O)cc1 (stereo unspecified)	11
O=C(c1ccc([N+](=O)[O-])cc1)N1CCN(Cc2cccnc2)CC1	-8
COc1ccc(C2Nc3ccc(C(=O)c4ccccc4)cc3NC3=C2C(=O)CCC3)cc1 (stereo unspecified)	-1
COC(=O)c1sccc1NC(=O)/C=C/c1ccc(OC)cc1	-4
O=C(c1cccc(C(=O)N2CCN(c3cccc(Cl)c3)CC2)c1)N1CCN(c2cccc(Cl)c2)CC1	99*
COc1ccc(C2CC(C(F)(F)F)n3ncc(C(=O)Nc4ccc(F)cc4F)c3N2)cc1OC (stereo unspecified)	3
COc1cc(CN2CCN(S(=O)(=O)c3ccc(Cl)cc3)CC2)cc(OC)c1OC	-4
COc1ccc(C2CC(=O)C3=C(C2)Nc2ccccc2NC3c2cccc(Oc3ccccc3)c2)cc1OC (stereo unspecified)	85*
CCC(=O)N1c2ccccc2NC2=C(C(=O)CC(c3ccccc3)C2)C1c1cccc(Br)c1 (stereo unspecified)	1
COc1cc(Cl)cc(/C=N/NC(=O)/C(=C\c2ccc3c(c2)OCO3)NC(=O)c2ccccc2)c1O	5
CCOc1ccc(CN2CCN(C(=O)c3ccc([N+](=O)[O-])cc3)CC2)cc1	-2
CCOc1ccc(S(=O)(=O)N(CC(=O)Nc2ccccc2CC)c2ccc(C)cc2)cc1	0
O=C(Nc1ccc2c(c1)OCCO2)c1ccc([N+](=O)[O-])cc1	9
CCOc1cc(C2C(C(=O)OCC3CCCO3)=C(C)NC3=C2C(=O)CCC3)cc([N+](=O)[O-])c1O (stereo unspecified)	-3
COC(=O)C1=C(C(=O)OC)C2C=CC1C1C=CC21 (stereo unspecified)	17
COc1ccccc1CC(=O)Nc1cc(C)ccn1	7
SMILES	ER stress death
O=C1CCCC2=C1C(c1cccnc1)Nc1ccc(C(=O)c3ccccc3)cc1N2 (stereo unspecified)	9
COc1ccc(C(C)=O)cc1N1C(=O)C2C3C=CC(C3=C(c3ccccc3)c3ccccc3)C2C1=O (stereo unspecified)	77*
CCOC(=O)NC(NC(=S)Nc1ccc(NC(C)=O)cc1)C(Cl)(Cl)Cl (stereo unspecified)	9
COc1ccc(C)cc1NC(=O)COc1ccc(Cl)cc1Cl	2
COc1ccc(C2CC(=O)C3=C(C2)Nc2ccccc2NC3c2cccc(Br)c2)cc1 (stereo unspecified)	25
CC(=O)c1ccc(NC(=O)c2ccc(-c3cccc([N+](=O)[O-])c3)o2)cc1	0
C/C(=N\N=C1\NC(=O)C(CC(=O)Nc2ccc(Cl)cc2Cl)S1)c1ccc([N+](=O)[O-])cc1 (stereo unspecified)	-3
COc1ccc(/C=N/OCC(=O)N2CCN(C(c3ccccc3)c3ccccc3)CC2)cc1OC	116*
C#CCOC(=O)/C=C/c1cccc([N+](=O)[O-])c1	-1
C=CCn1c(O)c(N=NC(=O)c2ccc(Cl)c([N+](=O)[O-])c2)c2cc(Br)ccc21	8
COc1ccc(OC)c(NC(=O)Cc2ccccc2OC)c1	13
CCOc1ccc(/C=C2/C(=O)NC(=O)N(c3ccc(OCC)cc3)C2=O)cc1	1
CC(=O)c1c(O)c(C(C)(C)C)cc(C(C)(C)C)c1O	6
